According to PubChem BioAssay (Tox21):
Inconclusive results are not listed. The source made the active and inactive calls. Unless noted, calls come from the whole dose curve; as a rule, active = well fitted curve in the direction sought with a large enough effect in the repeat runs; inconclusive = weak or mixed curves; inactive = no such curve, though single readings can be large; an effect the other way counts as inactive or inconclusive.

Experiments:
[1] = qHTS assay to identify small molecule agonists of the peroxisome proliferator-activated receptor delta (PPARd) signaling pathway - cell viability counter screen (AID 743211); note: nearly all actives have a fitted effect of over 55% in size
How it was run: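 In the same wells used for beta-lactamase reporter measurement, cytotoxicity is scored by CellTiter-Glo. HEK293H PPARd-bla cells receive compound for 17 h at 37C following a 5 h settling period.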

[2] = qHTS assay to identify small molecule antagonists of the peroxisome proliferator-activated receptor delta (PPARd) signaling pathway - cell viability counter screen (AID 743213); note: nearly all actives have a fitted effect of over 50% in size
How it was run: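 Viability counter-screen, qHTS format: PPARd-bla HEK293H, L165041 300 nM final, 17 h compound exposure at 37 C, CellTiter-Glo luminescence after 30 min RT.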

[3] = qHTS assay to identify small molecule agonists of the farnesoid-X-receptor (FXR) signaling pathway - cell viability counter screen (AID 743218); note: nearly all actives have a fitted effect of over 45% in size
How it was run: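 Same-well cytotoxicity check on FXR-UAS-bla HEK 293T cells: 5 h attachment, 16 h compound at 37 C, CellTiter-Glo luminescence read at room temperature after 30 min.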

[4] = qHTS assay to identify small molecule antagonists of the farnesoid-X-receptor (FXR) signaling pathway - cell viability counter screen (AID 743221; active = well fitted cell-killing curve with a large enough effect in the repeat runs, not every such curve was filed as active; note: nearly all actives have a fitted effect of over 50% in size)
How it was run: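 Here viability was scored by luminescence after CellTiter-Glo addition to wells already read for beta-lactamase. Prior treatment: compound plus CDCA (50 uM final), 16 h, 37 C, HEK 293T FXR-bla cells.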

[5] = biological target: Vitamin D3 receptor (Homo sapiens) (UniProt P11473); test: qHTS assay to identify small molecule agonists of the vitamin D receptor (VDR) signaling pathway (AID 743222; calls by dose curve)
How it was run: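 Using LiveBLAzer B/G FRET detection, agonism was scored in VDR-bla cells exposed overnight (16 h, 37C) to DMSO-dissolved compounds; substrate incubation was 2 h at room temperature.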

[6] = biological target: Vitamin D3 receptor (Homo sapiens) (UniProt P11473); test: qHTS assay to identify small molecule antagonists of the vitamin D receptor (VDR) signaling pathway (AID 743223; active = well fitted inhibition curve with a large enough effect in the signal ratio in the repeat runs, not every such curve was filed as active; the % refers to the signal ratio)
How it was run: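 Inhibition of agonist-driven VDR signalling is scored in VDR-bla cells: 3 nM final 1alpha,25-dihydroxyvitamin D3 plus compound, 16 h at 37C, then beta-lactamase detection by FRET substrate fluorescence after 2 h.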

[7] = qHTS assay to identify small molecule agonists of the vitamin D receptor (VDR) signaling pathway - cell viability counter screen (AID 743224); note: series mostly up to about 63 µM; nearly all actives have a fitted effect of over 50% in size
How it was run: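 Counter screen for cytotoxicity: VDR-bla cells at 2,000 cells/well, 16 h compound exposure, then CellTiter-Glo luminescence after the beta-lactamase measurement.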

[8] = qHTS assay to identify small molecule antagonists of the vitamin D receptor (VDR) signaling pathway - cell viability counter screen (AID 743225); note: nearly all actives have a fitted effect of over 50% in size
How it was run: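 Compounds were pinned onto VDR-bla HEK 293T cells together with 1-alpha,25-dihydroxyvitamin D3 at 3 nM final. After 16 h at 37C and 5% CO2 plus the reporter readout, cell viability was measured by CellTiter-Glo luminescence (30 min, room temperature).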

[9] = qHTS assay to identify small molecule agonists of the NFkB signaling pathway (AID 1159509; active = well fitted curve in the direction sought with a large enough effect in the signal ratio in the repeat runs, not every such curve was filed as active; the % refers to the signal ratio; note: series mostly up to about 61 µM)
How it was run: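 Readout: FRET fluorescence, 405 nm excitation, 460/530 nm emission; beta-lactamase expression disrupts FRET. Cells: ME-180 stably carrying NF-kB-driven bla reporter. Compound exposure 5 hr, 37 C, 5% CO2.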

[10] = qHTS assay to identify small molecule agonists of the NFkB signaling pathway - cell viability counter screen (AID 1159515; calls by dose curve; note: series mostly up to about 61 µM; nearly all actives have a fitted effect of over 55% in size)
How it was run: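 Counter screen run alongside the NFkB-bla agonist assay: ME-180 reporter cells exposed to compounds for 5 hr, then lysed with CellTiter-Glo in the same wells. Luminescence, read after 30 min, reflects viable cells.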

[11] = qHTS assay to identify small molecule agonists of the endoplasmic reticulum stress response signaling pathway (AID 1159516; active = well fitted activation curve with a large enough effect in the signal ratio in the repeat runs, not every such curve was filed as active; the % refers to the signal ratio)
How it was run: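 For this screen, HeLa cells stably carrying beta-lactamase under the ER stress response element received test compounds, positive controls or DMSO for 5 hr at 37 C; B/G FRET substrate was then added and dual-wavelength emission recorded.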

[12] = qHTS assay to identify small molecule agonists of the endoplasmic reticulum stress response signaling pathway - cell viability counter screen (AID 1159517; calls by dose curve)
How it was run: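 Steps: seed 1,500 ESRE-bla HeLa cells per well; incubate overnight at 37 C, 5% CO2; add compounds in DMSO for 5 hr; run FRET substrate 2 hr RT; add CellTiter-Glo, wait 30 min, read luminescence.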

[13] = biological target: Nuclear receptor ROR-gamma (Homo sapiens) (UniProt P51449); test: qHTS assay to identify small molecule antagonists of the retinoid-related orphan receptor gamma (ROR-gamma) signaling pathway (AID 1159521)
How it was run: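 Test compounds were applied to Tet-on RORγ CHO cells 2 h ahead of doxycycline hyclate (1 uM final). Luciferase reporter activity was quantified by luminescence after 16 h at 37 C and 5% CO2.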

[14] = qHTS assay to identify small molecule agonists of the AP-1 signaling pathway - cell viability counter screen (AID 1159525; calls by dose curve; note: nearly all actives have a fitted effect of over 55% in size)
How it was run: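 Same-well cytotoxicity counter screen of the Tox21 10K library in ME-180 cells. The readout is ATP-dependent luminescence after 5 h compound treatment. Data are normalised to DMSO and tetra n-octyl ammonium bromide controls.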

[15] = qHTS assay to identify small molecule agonists of the AP-1 signaling pathway (AID 1159526; calls by dose curve)
[16] = biological target: Peroxisome proliferator-activated receptor delta (Homo sapiens) (UniProt Q03181); test: qHTS assay to identify small molecule agonists of the peroxisome proliferator-activated receptor delta (PPARd) signaling pathway (AID 743212; calls by dose curve)
How it was run: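 Read-out: beta-lactamase FRET fluorescence after 2 h room-temperature incubation with LiveBLAzer B/G substrate. Cells were HEK293H carrying a UAS-bla reporter for PPARd, treated at 37 C with DMSO-dissolved compounds.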

[17] = biological target: Peroxisome proliferator-activated receptor delta (Homo sapiens) (UniProt Q03181); test: qHTS assay to identify small molecule antagonists of the peroxisome proliferator-activated receptor delta (PPARd) signaling pathway (AID 743215; active = well fitted inhibition curve with a large enough effect in the signal ratio in the repeat runs, not every such curve was filed as active; the % refers to the signal ratio;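 note: cells stimulated with agonist L165041 at 300 nM final during compound exposure; series mostly up to about 62 µM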)
How it was run: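 Screen format: qHTS, antagonist mode. HEK293H PPARd-bla cells received compound and 300 nM L165041 (final), 17 h, 37 C. Beta-lactamase detected via FRET substrate fluorescence, 2 h, room temperature.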

[18] = biological target: Bile acid receptor (Homo sapiens) (UniProt Q96RI1); test: qHTS assay to identify small molecule antagonists of the farnesoid-X-receptor (FXR) signaling pathway (AID 743217; active = well fitted inhibition curve with a large enough effect in the signal ratio in the repeat runs, not every such curve was filed as active; the % refers to the signal ratio)
How it was run: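 Quantitative HTS, beta-lactamase reporter format: FXR-UAS-bla HEK 293T cells co-treated 16 h at 37 °C with compounds and 50 uM final chenodeoxycholic acid, then read by B/G FRET fluorescence.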

[19] = biological target: Bile acid receptor (Homo sapiens) (UniProt Q96RI1); test: qHTS assay to identify small molecule agonists of the farnesoid-X-receptor (FXR) signaling pathway (AID 743220; active = well fitted activation curve with a large enough effect in the signal ratio in the repeat runs, not every such curve was filed as active; the % refers to the signal ratio)
How it was run: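 FXR-UAS-bla HEK 293T cells carrying a UAS-driven beta-lactamase reporter were plated for 5 h at 37C/5% CO2, then exposed to DMSO-dissolved Tox21 10K compounds for 16 h at 37C. A LiveBLAzer B/G FRET substrate was loaded for 2 h at room temperature before fluorescence reading.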

[20] = qHTS assay to identify small molecule antagonists of the retinoid-related orphan receptor gamma (ROR-gamma) signaling pathway - cell viability counter screen (AID 1159520); note: nearly all actives have a fitted effect of over 50% in size
How it was run: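 Tet-on ROR gamma CHO cells were given compounds for 2 hr, then doxycycline hyclate at 1 uM final, and incubated 16 hr at 37 C. Viability was measured as ATP content by CellTiter-Glo luminescence.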

Measured: Potency

Sequence of Vitamin D3 receptor (Homo sapiens) (P11473 whole entry, looked up): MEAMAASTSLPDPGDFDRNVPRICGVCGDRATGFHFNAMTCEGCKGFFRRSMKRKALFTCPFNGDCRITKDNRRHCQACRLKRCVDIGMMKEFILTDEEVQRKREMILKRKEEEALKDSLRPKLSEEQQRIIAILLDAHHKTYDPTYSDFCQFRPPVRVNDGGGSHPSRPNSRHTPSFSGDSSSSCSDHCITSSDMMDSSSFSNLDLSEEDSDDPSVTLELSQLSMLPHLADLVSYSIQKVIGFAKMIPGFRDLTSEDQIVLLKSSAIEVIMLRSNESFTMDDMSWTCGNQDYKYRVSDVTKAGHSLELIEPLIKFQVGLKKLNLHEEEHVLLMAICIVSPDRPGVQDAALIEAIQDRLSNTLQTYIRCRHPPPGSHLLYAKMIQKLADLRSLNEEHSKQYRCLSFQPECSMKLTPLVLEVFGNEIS
Sequence of Peroxisome proliferator-activated receptor delta (Homo sapiens) (Q03181 whole entry, looked up): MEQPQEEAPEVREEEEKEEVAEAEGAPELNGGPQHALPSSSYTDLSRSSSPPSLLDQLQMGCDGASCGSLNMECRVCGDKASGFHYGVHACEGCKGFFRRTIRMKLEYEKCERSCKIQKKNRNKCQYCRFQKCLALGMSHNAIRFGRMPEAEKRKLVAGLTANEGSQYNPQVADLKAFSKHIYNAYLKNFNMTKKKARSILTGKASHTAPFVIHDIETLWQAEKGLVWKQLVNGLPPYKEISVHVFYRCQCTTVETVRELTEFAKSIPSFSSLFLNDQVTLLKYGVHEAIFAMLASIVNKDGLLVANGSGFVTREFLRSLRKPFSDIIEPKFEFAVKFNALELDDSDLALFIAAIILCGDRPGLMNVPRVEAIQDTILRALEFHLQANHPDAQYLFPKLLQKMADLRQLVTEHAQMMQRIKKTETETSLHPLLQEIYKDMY
Sequence of Bile acid receptor (Homo sapiens) (Q96RI1 whole entry, looked up): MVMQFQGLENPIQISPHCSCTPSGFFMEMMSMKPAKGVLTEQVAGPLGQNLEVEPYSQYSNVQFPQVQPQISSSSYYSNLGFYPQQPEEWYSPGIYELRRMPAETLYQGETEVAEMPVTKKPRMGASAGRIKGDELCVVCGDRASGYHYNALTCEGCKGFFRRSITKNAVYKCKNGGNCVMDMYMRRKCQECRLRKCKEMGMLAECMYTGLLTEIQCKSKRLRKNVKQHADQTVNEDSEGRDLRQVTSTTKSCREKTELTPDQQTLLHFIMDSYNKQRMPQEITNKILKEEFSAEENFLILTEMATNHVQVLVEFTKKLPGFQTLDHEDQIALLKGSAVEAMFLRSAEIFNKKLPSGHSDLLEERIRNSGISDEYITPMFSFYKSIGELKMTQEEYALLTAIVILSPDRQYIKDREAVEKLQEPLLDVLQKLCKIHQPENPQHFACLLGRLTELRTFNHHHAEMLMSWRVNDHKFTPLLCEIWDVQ

NCC(O)c1ccc(O)cc1 (stereo not given)
not listed: [16] | [17] | [18] | [19] | [20]
inactive: all other assays above

CCCCN(CC)C(=O)SCCC
inactive: all assays above

Cc1ccc([N+](=O)[O-])cc1C
not listed: [11]
inactive: all other assays above

BrCCBr
not listed: [11] | [14] | [18] | [19]
inactive: all other assays above

CCCCOC(=O)c1ccccc1C(=O)OCCCC
not listed: [11] | [14] | [15] | [16] | [17] | [18] | [19] | [20]
inactive: all other assays above

c1ccc2c(c1)oc1ccccc12
not listed: [13] | [18] | [19] | [20]
inactive: all other assays above

CCc1cccc(C)c1N(C(=O)CCl)C(C)COC (stereo not given)
not listed: [11] | [13] | [14] | [16] | [17] | [18] | [19]
inactive: all other assays above

CC(C#N)CCC#N (stereo not given)
not listed: [11] | [18] | [19]
inactive: all other assays above

CC1C=[C-]C=C1.[C-]#[O+].[C-]#[O+].[C-]#[O+].[Mn]
not listed: [3] | [14] | [20]
inactive: all other assays above
